In article PMC7819943, “Rice protein-binding microarrays: a tool to detect cis-acting elements near promoter regions in rice”:
Over roughly 39,000 sequences, “fluorescence intensity (a.u.)” has its median near 4,300; the highest 2% begin near 39,000. This excerpt belongs to a sample that is enriched for the highest values.

Biological target: T1, OsSMF1 (Oryza sativa, UniProt Q6ZLB0 1-436)
T1 sequence: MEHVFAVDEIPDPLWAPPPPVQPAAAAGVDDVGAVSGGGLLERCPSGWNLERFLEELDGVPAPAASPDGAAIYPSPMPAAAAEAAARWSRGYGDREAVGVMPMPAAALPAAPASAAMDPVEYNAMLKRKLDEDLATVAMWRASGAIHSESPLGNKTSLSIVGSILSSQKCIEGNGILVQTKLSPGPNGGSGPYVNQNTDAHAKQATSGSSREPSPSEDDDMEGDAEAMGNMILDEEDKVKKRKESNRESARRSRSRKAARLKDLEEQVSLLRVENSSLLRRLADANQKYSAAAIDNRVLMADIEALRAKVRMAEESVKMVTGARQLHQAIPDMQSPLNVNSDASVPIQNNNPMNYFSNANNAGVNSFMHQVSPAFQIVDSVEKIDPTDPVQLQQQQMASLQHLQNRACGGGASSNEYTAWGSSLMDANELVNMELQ
Test: protein-binding microarray (RPBM); PBS, 2% BSA, 51.3 ng/ul salmon testes DNA, 50 uM zinc acetate, 200 nM TF, 25 C, 1 h; high values mean tight binding
Settings: protein: recombinant; tags: N-terminal polyhistidine and DsRed monomer fusion (pET32a); chain copies: 2; label: CyDye5-dUTP incorporated in the synthesized complementary strand; 3' TTTTT single-stranded linker to array surface; dsDNA, one strand shown
In short: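 Transcription factors were each fused at the N-terminus to a polyhistidine tag plus DsRed and expressed in E. coli BL21-CodonPlus before Ni–NTA purification. Binding to a double-stranded custom Agilent array was carried out with 200 nM protein at 25 °C for 1 h in PBS, 2% BSA, salmon testes DNA and 50 µM zinc acetate. The binding signal is per-feature fluorescence intensity, in arbitrary units, on an Axon 4000B scanner.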

Sequence | binding signal
GCGCAGGCAACCACCCCACCCTTCTTCTCGAAACCTCTTCCGGAGTCACCTAGTGCAG | 3290 fluorescence intensity (a.u.)
TGATGGCGGCTTTAGGTGACATGCAGCATTAAGTGGCATGCGGAGTCACCTAGTGCAG | 4460 fluorescence intensity (a.u.)
AGTAATTAAAATTTAAGAGGCAAAATTACGTGTGAATTTGCGGAGTCACCTAGTGCAG | 4130 fluorescence intensity (a.u.)
GAAGCCATCCACGCGGCACCATCGGACGGCTCTCGCGCCCCGGAGTCACCTAGTGCAG | 5210 fluorescence intensity (a.u.)
CCGTATACATAGCTAGCTGTCTGTGATGCATGCATGGTCACGGAGTCACCTAGTGCAG | 44200 fluorescence intensity (a.u.)
TGTTTATTGGCTTTGTCATATGATAAATGAATTAATTGTTCGGAGTCACCTAGTGCAG | 30500 fluorescence intensity (a.u.)
GCTCCCTCGACGACCTCGTCAAGTCCCTCCGCGCCGACCCCGGAGTCACCTAGTGCAG | 4170 fluorescence intensity (a.u.)
ATTTAATAACTTCTATGGACAATATGTGCCCTGAAACTACCGGAGTCACCTAGTGCAG | 48800 fluorescence intensity (a.u.)
CATCGTCCGCCGTGACACGCTGGCGGAGTCCGTGGTGCTACGGAGTCACCTAGTGCAG | 5010 fluorescence intensity (a.u.)
ATCAGCTAAGGCCAATCGGTGGATTACACACATTGGGTTCCGGAGTCACCTAGTGCAG | 47600 fluorescence intensity (a.u.)
TTAAGGTGTGTTTAGTTCCACGTCAAAATTAGAAGTTTGACGGAGTCACCTAGTGCAG | 7090 fluorescence intensity (a.u.)
GGAATAAATTATTTATCATTGGACCTACATGTCATGGACACGGAGTCACCTAGTGCAG | 3950 fluorescence intensity (a.u.)
AGCAGACTCCACGTCGTCACCAACTTCCTTCCTCCTGGTCCGGAGTCACCTAGTGCAG | 11300 fluorescence intensity (a.u.)
TGTTTCTTTTCTTCAGACTAGTCACCTACGGTTTACTATTCGGAGTCACCTAGTGCAG | 3720 fluorescence intensity (a.u.)
TAGGCCCACACCTAGTCAGCTCAATCGAAATACAACCCACCGGAGTCACCTAGTGCAG | 3450 fluorescence intensity (a.u.)
AAACACTGAAATTTTAGCATCACGAAGTTCTCACCGAGACCGGAGTCACCTAGTGCAG | 5200 fluorescence intensity (a.u.)
GCGCACACACACACACAGATATATATATATATATATATATCGGAGTCACCTAGTGCAG | 4200 fluorescence intensity (a.u.)
GCGGCGCATCCAGGAGGTTGAGTCGAGCACGCCACCGCTGCGGAGTCACCTAGTGCAG | 3420 fluorescence intensity (a.u.)
ACATGGACTGTGGTGTGGTACACACACGGTATGTCAGAGCCGGAGTCACCTAGTGCAG | 3220 fluorescence intensity (a.u.)
TTGTCCATCAATGGAGATGATGATGCCATGATCAAATGATCGGAGTCACCTAGTGCAG | 3370 fluorescence intensity (a.u.)
ACATACATATATATATATATATATACATACATATATATATCGGAGTCACCTAGTGCAG | 3740 fluorescence intensity (a.u.)

Sequence | binding signal
TTGAGCAGCCTCCCTTCCCCGGCGAGCAGCCCCGCCGCCGCGGAGTCACCTAGTGCAG | 3720 fluorescence intensity (a.u.)
ATAAAGTCCTTATCGGACACTAAACGCACTTTCCTAAAGACGGAGTCACCTAGTGCAG | 39200 fluorescence intensity (a.u.)
GTATGGGTTCGAGGAGTGATGTGGTGATGGGCAAACCCATCGGAGTCACCTAGTGCAG | 3300 fluorescence intensity (a.u.)
CGGCCTATAAGTACTCCATCCCGCCGGCCGGCCGGTGACTCGGAGTCACCTAGTGCAG | 3370 fluorescence intensity (a.u.)
GGGTTCGATTCCCCGCACCTCCAATATAAAACGTTTTCTTCGGAGTCACCTAGTGCAG | 3420 fluorescence intensity (a.u.)
TATGGAGTTTACTATTCTCCTGATTATTACAAAATTTATACGGAGTCACCTAGTGCAG | 30000 fluorescence intensity (a.u.)
TTTGTCCTACGTGGCGTACGCGTGGCAATCCAGTCATAATCGGAGTCACCTAGTGCAG | 20400 fluorescence intensity (a.u.)
CGTGCTCACGAAACCCGATCGATCGGTGATCTGCACCGTCCGGAGTCACCTAGTGCAG | 45200 fluorescence intensity (a.u.)
GATCTGTCACTGTATGGAATGATGCAAAGCTGCTGCTGATCGGAGTCACCTAGTGCAG | 32000 fluorescence intensity (a.u.)
CTCCCTAGTCCACAAAACCTAGTGACGCGGCGAAACCCAACGGAGTCACCTAGTGCAG | 5660 fluorescence intensity (a.u.)
TCCTCCCAAAGATAATTCAGCTGATGATATTTCCATATCTCGGAGTCACCTAGTGCAG | 3210 fluorescence intensity (a.u.)
AGCATGCACCTTGATCACGGGAACGAGCTAGCGAGAGGCACGGAGTCACCTAGTGCAG | 3720 fluorescence intensity (a.u.)
GACTTGCGGCCACGGAGTCAGGGCCGTGCACGTGGAGGTACGGAGTCACCTAGTGCAG | 4910 fluorescence intensity (a.u.)
AATTATGTTTTATAAGACGTTAGCATTTAAACTACAATCCCGGAGTCACCTAGTGCAG | 55600 fluorescence intensity (a.u.)
ATCATCTAGTTAAGACTGTTTGTATGCAACTATGCATGTACGGAGTCACCTAGTGCAG | 31400 fluorescence intensity (a.u.)
ATCACATCAAAACTTTTCTACACATATAAACTTCTAACTTCGGAGTCACCTAGTGCAG | 27400 fluorescence intensity (a.u.)
CCAACTTTTCCATCACATCGTTCCAATTTCAACCAAACTTCGGAGTCACCTAGTGCAG | 21900 fluorescence intensity (a.u.)
CCCTCAAGGGCTCAAAACACTCAAACAGTTCTACATATATCGGAGTCACCTAGTGCAG | 57600 fluorescence intensity (a.u.)
TTTGCATACGTGCATGCTTGATGACGTCATGCTGACGTGGCGGAGTCACCTAGTGCAG | 63100 fluorescence intensity (a.u.)
CAAGAGAAAATAGCCAAAATAATAGCAGTAAGAACACAATCGGAGTCACCTAGTGCAG | 15400 fluorescence intensity (a.u.)
CGACCGACCCTCGCCCGCCCACCGCCGTCACTCTCGTCTGCGGAGTCACCTAGTGCAG | 3920 fluorescence intensity (a.u.)
